# This is a sample that favours compounds with a hit; in the whole collection about 19% have one here.
# Shiga toxin inh – blocks Shiga toxin action in Vero cells; Vero cells, Shiga toxin protein synthesis inhibition reporter; inhibition, % at 38.7 µM; actives 9.2% (n = 290,000); in the data active means inhibition mostly above about 28%, no sharp cut-off; inactive means mostly below about 43%; further: 0% is about no effect
# AMA1-RON2 inh – inhibitors of Plasmodium falciparum AMA1-RON2 interaction; AlphaScreen AMA1-biotinylated RON2 peptide binding; Potency, µM (highest dose often 58.2 µM), inactives show top-dose activity change, negative = inhibition, most hits filed as inhibitors; actives 0.2% (n = 360,000); AID 720542;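 further: potency means the concentration at half of the fitted maximal effect; 0% = vehicle wells and -100% = peptide control; nearly all actives have a fitted effect of over 45% in size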
#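 AMA1 (3D7) with his tag at 25 nM final met compounds first, then biotinylated RON2 peptide at 25 nM; detection used donor plus acceptor beads, 10 µg/mL apiece, read by AlphaScreen after 30 min at room temperature.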
# Cycloheximide cs – counter-screen hit for Shiga toxin inhibitors, cycloheximide; actives 12% (n = 300,000); cell reporter, cycloheximide protein synthesis inhibition counterscreen; max response, %; in the data active means max response mostly above about 13%, no sharp cut-off; inactive means mostly below about 14%; further: read at 38.3 µM for the half of the compounds with a filed dose; 0% is about no effect
# SARS PLP yeast – inhibitors of SARS-CoV papain-like protease in yeast; actives 0.19% (n = 330,000); S. cerevisiae expressing SARS-CoV PLpro, growth rescue; Potency, µM (highest dose often 32.9 µM), for inactives: at the top dose activity, positive = growth rescue, hits mostly activators; AID 485353; calls by dose curve; further: potency means the concentration at half of the fitted maximal effect; 0% is about no effect; nearly all actives have a fitted effect of over 55% in size
# Pf growth 48h – P. falciparum growth inhibition at 48 hours (one generation) | P. falciparum luciferase growth in erythrocytes, 48 h | Potency, µM (top dose mostly 28.7 µM), for inactives: at the highest dose activity change, negative = inhibition, actives largely listed as inhibitors | actives 5.9% (n = 310,000); further: potency means the concentration at half of the fitted maximal effect; on the % scale 0 is the no-effect control and ±100 the full control effect
#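 Luciferase-expressing P. falciparum in infected erythrocytes (2% hematocrit, 0.1% parasitemia final) in RPMI 1640/0.5% Albumax were exposed to compound for 48 hours at 37 C, 5% CO2; growth read as luminescence.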
# Pf growth 96h – P. falciparum growth inhibition at 96 hours; actives 6.9% (n = 320,000); P. falciparum luciferase reporter growth, 96 h; Potency, µM (doses to about 28.7 µM), without a hit: at the top dose activity change, negative = inhibition, actives largely listed as inhibitors; further: potency means the concentration at half of the fitted maximal effect; on the % scale 0 is the no-effect control and ±100 the full control effect
#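 Readout is luminescence from an integrated firefly luciferase in P. falciparum. Red cells, 2% hematocrit and 0.05% parasitemia final, were cultured with compound through two parasite generations (96 hours) at 37 C, 5% CO2.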
# An asterisk follows results filed as active; ? = inconclusive; . = not tested or not shown; [ ] = remark or other dose. Unless noted, the call rests on the fitted dose curve; in most records, active means well fitted curve in the direction sought with a large enough effect; inconclusive means small, poorly fitted or top-dose-only effect, or another doubt; inactive means no such curve, though single readings can be large; an effect the other way counts as inactive or inconclusive.
SMILES,Shiga toxin inh,AMA1-RON2 inh,Cycloheximide cs,SARS PLP yeast,Pf growth 48h,Pf growth 96h
Clc1ccccc1-c1csc(Nc2cccnc2)n1,53*,0%,26*,-3%,?,-20%
O=C(Cn1cc2c(n1)CCCCC2)NC1CCN(Cc2ccccc2)CC1,3,1%,-7,-3%,.,12µM*
CCC(C)(C)N(C(=O)CCC(=O)Nc1cc(C)on1)C(C(=O)NC(C)(C)C)c1ccc(OC)cc1 (stereo not given),-19,4%,-4,-2%,?,3%
COc1ccccc1N(C(=O)c1snc(C(N)=O)c1N)C(C(=O)NCc1ccccc1)c1ccc(O)cc1 (stereo not given),-5,-7%,-3,10%,?,-20%
Cc1noc(C)c1C(=O)N1CCC1(C)C(=O)NS(=O)(=O)c1ccc(F)cc1F (stereo not given),.,3%,.,.,.,.
COc1ccc(S(=O)(=O)N2CCN(c3ccc(F)cc3)CC2)cc1OC,-11,0%,-1,-4%,15%,335%
COC(=O)[C@@]1(Cc2ccccc2)[C@H]2C(=O)N(Cc3ccccc3)C(=O)[C@H]2[C@H]2CN=C(SC)N21,.,4%,.,-16%,.,.
O=c1[nH]c(SCCOc2ccccc2)nc2ccccc12,35,0%,21,.,?,.
COc1ccc(OC)c(S(=O)(=O)N/N=C\c2ccc3c(c2)OCO3)c1,73*,-8%,44*,2%,61%,-31%
Cc1cccc(NC(=O)COc2coc(CN3CCN(c4ccccc4)CC3)cc2=O)c1C,.,-10%,.,5%,9.3µM*,?
COc1ccc(CNc2cc(C)ccn2)cc1,97*,0%,37*,1%,-2%[0.00184 µM],?
O=C(CSCc1ccco1)c1cccs1,82*,-6%,39*,2%,.,154%
COc1ccc2c(Cl)c(-c3nnc4n3CCCCC4)sc2c1,34,-3%,25*,-6%,.,-22%
COC(=O)c1ccc(NC(=O)C[n+]2ccccc2)cc1,10,0%,2,-2%,-5%,13µM*
CCC(O)(CC)C(=O)N(Nc1ccc(C)cc1)c1ccc(C)cc1,-8,-1%,-2,1%,?,?
C=C1C(=O)OC2CC(C)C3C=CC(=O)C3(C)C(O)C12 (stereo not given),.,-6%,.,.,.,.
O=C(CSc1nnc(-c2ccncc2)o1)N1CCCC1,4,-2%,11,-5%,?,-15%
Fc1ccc(CCNCc2ccccc2Cl)cc1,24,0%,22*,-14%,.,-17%
O=C(Nc1cccc(Cl)c1)c1ccc(NCCCN2CCOCC2)c([N+](=O)[O-])c1,26,-1%,1,5%,?,134%
CCc1nc2ccc(C(=O)N3CCN(C)CC3)cn2c1N(CCC(C)C)CCN(C)C,.,-5%,.,.,.,.
CC1CC(C)CN(C(C(=O)NC2CCCCC2)c2ccnc3ccccc23)C1 (stereo not given),.,-5%,.,.,.,.
O=C(/C=C/c1ccccc1)Nc1scc(-c2ccccc2)c1C(=O)O,59*,-9%,30*,-1%,24%,?
CC1Cc2ccccc2N1Cc1cc(=O)c(OCC(=O)Nc2ccccc2)co1 (stereo not given),.,-1%,.,-4%,9.3µM*,10µM*
Cc1ccc(S(=O)(=O)N2CCC(C(=O)OCC(=O)NCc3cccc(Cl)c3)CC2)cc1C,.,9%,.,-1%,.,.
COc1ccc2c(c1OC)C(=O)NC(C)=C(C(=O)OC(C)(C)C)C2O (stereo not given),-12,-2%,3,-2%,-9%,.
SMILES,Shiga toxin inh,AMA1-RON2 inh,Cycloheximide cs,SARS PLP yeast,Pf growth 48h,Pf growth 96h
O=C(Nc1nc2nc(-c3ccccc3)cc(-c3ccccc3)n2n1)c1ccco1,-5,46%,9,0%,2.9µM*,.
Cc1ccc(CNC(=O)C2(C)CCN2C(=O)Cc2ccc(-c3ccccc3)cc2)cc1 (stereo not given),.,-15%,.,.,.,.
Cc1ccc(NC(=O)CN2C(=O)S/C(=C\c3ccc(C(=O)O)cc3)C2=O)cc1,.,6%,-2,?,9%,15µM*
Cc1ccc2c(c1)c(N=O)c(O)n2Cc1ccc(Cl)cc1,13,-30%,-7,-5%,12µM*,-34%
COc1ccc(S(=O)(=O)N2CCCOC2CNC(=O)C(=O)NCCc2ccco2)cc1OC (stereo not given),-6,4%,-1,2%,-25%,?
Nc1ncc2c(n1)-c1ccoc1CC2,-9,-7%,9,0%,-9%,-2%
O=C(Cc1ccccc1F)NNC(=O)c1ccncc1,-3,52%,-2,1%,16%,-10%
c1ncc(CCCC2CCNCC2)[nH]1,2,.,-5,.,.,.
CC(=O)Oc1ccc(N(C(C)=O)S(=O)(=O)c2cccs2)c2ccccc12,-9,-24%,-4,-3%,4.1µM*,.
Fc1ccc(-n2cc(CNCCc3cccnc3)c(-c3ccccc3Cl)n2)cc1,-19,-10%,4,-2%,?,?
COC1=Nc2ccccc2/C=C\c2ccccc21,.,4%,.,.,.,.
COc1ccc(-c2csc3ncnc(N4CCN(S(=O)(=O)c5cccs5)CC4)c23)cc1,.,-20%,.,5%,?,0%
O=C1CCC([N+](=O)[O-])C(c2ccc(C(F)(F)F)cc2)N1 (stereo not given),.,-11%,.,.,.,.
CCOc1ccc(N=C(C)C2=C(O)c3ccccc3C2=O)cc1,194*,-1%,43*,0%,15%,12%
O=C(COC(=O)c1cccc(C(=O)OCC(=O)NC2CC2)n1)NC1CC1,-8,37%,2,-4%,12%,5%
C=C1C(=O)O[C@@H]2C[C@@H](C)[C@@H]3C=CC(=O)[C@@]3(C)[C@@H](OC(=O)CC(=O)O[C@H]3[C@@H]4C(=C)C(=O)O[C@@H]4C[C@@H](C)[C@@H]4C=CC(=O)[C@]43C)[C@H]12,-16,2%,-11,-2%,1µM*,1.3µM*
CCCCOc1ccc(-c2nnc(-c3cc[n+](C)cc3)o2)cc1,34,-11%,3,-1%,0.41µM*,-6%
Cc1c(N/C=C/C(=O)c2cccs2)c(=O)n(-c2ccccc2)n1C,-10,27%,-2,5%,?,-17%
Cc1csc(Nc2ccccc2)n1,44*,13%,23*,0%,62%,76%
O=C(Nc1ccccc1Cl)c1ccn[nH]1,110,2%,20*,-5%,77%,74%
CCOC(=O)c1ccc(NC(=O)NCCc2cnc[nH]2)cc1,-1,12%,2,12%,3%,?
O=C(Nc1ccc(F)cc1)NC1CCCCCCC1,108*,14%,61*,-2%,51%,19%
CSc1cccc(NC(=O)/C=C/c2ccc(Cl)cc2)c1,51*,-1%,40*,-17%,-9%,-28%
CCc1ccc(C(=O)Nc2cc3c(cc2Cl)OCCCO3)cc1,84*,1%,60*,-4%,83%,285%

# Screening results deposited in PubChem by National Center for Advancing Translational Sciences (NCATS).
